In PubChem BioAssay (NCATS):
Results filed as inconclusive are left out. Calls of active or inactive are those of the source. The call rests on the fitted dose curve; in most records, active means well fitted cell-killing curve with a large enough effect; inconclusive means small, poorly fitted or top-dose-only effect, or effect the other way; inactive means flat fitted curve, though single readings scatter. *1 amine or outer side, *2 acyl side, *3 side chain or, on linkers, in order; H or OH if unused. Where a SMILES comes first, the peptide text is derived from it. Bridges are numbered along the chain shown (N, C = ends). X6 = O=C(CCC[*:2])[*:1]

Assays:
Assay in all cases: Primary qHTS to identify gynecologic anti-cancer compounds using libraries of approved drugs and bioactive compounds (AID 1345084); further: nearly all actives have a fitted effect of over 55% in size
CAOV3 = details: Gynecologic cancer cell panel viability, ATPlite luminescence, 48 h; series mostly up to 57.5 µM
Procedure, shortened: (§1)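 ATP-based viability (ATPlite), 1,000 cells/well, 16 h pre-incubation, 48 h compound at 37 C, 5% CO2, 15 min RT before read.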

CASKI = details: Gynecologic cancer cell panel viability, ATPlite luminescence, 48 h; series mostly up to 57.5 µM
Procedure, shortened: as §1

Es-2 = details: Gynecologic cancer cell panel viability, ATPlite luminescence, 48 h; series mostly up to 57.5 µM
Procedure, shortened: as §1

HeLa = details: Gynecologic cancer cell panel viability, ATPlite luminescence, 48 h; series mostly up to 57.5 µM
Procedure, shortened: as §1

Hek293T = details: Gynecologic cancer cell panel viability, ATPlite luminescence, 48 h, control line for the selectivity index; series mostly up to 57.5 µM
Procedure, shortened: as §1

JEG-3 = details: Gynecologic cancer cell panel viability, ATPlite luminescence, 48 h; series mostly up to 57.5 µM
Procedure, shortened: as §1

OV90 = details: Gynecologic cancer cell panel viability, ATPlite luminescence, 48 h; series mostly up to 57.5 µM
Procedure, shortened: as §1

PA-1 = details: Gynecologic cancer cell panel viability, ATPlite luminescence, 48 h; series mostly up to 57.5 µM
Procedure, shortened: as §1

SKOV3 = details: Gynecologic cancer cell panel viability, ATPlite luminescence, 48 h; series mostly up to 57.5 µM
Procedure, shortened: as §1

Tov-21-G = details: Gynecologic cancer cell panel viability, ATPlite luminescence, 48 h; series mostly up to 57.5 µM
Procedure, shortened: as §1

Tov112D = details: Gynecologic cancer cell panel viability, ATPlite luminescence, 48 h; series mostly up to 57.5 µM
Procedure, shortened: as §1
On the % scale 0 is the no-effect control and ±100 the full control effect.

CNC(=O)COC(=O)NCCC1CCN(c2cccc(C)n2)CC1
inactive: Potency (CAOV3) | Potency (CASKI) | Potency (Es-2) | Potency (HeLa) | Potency (Hek293T) | Potency (JEG-3) | Potency (OV90) | Potency (PA-1) | Potency (SKOV3) | Potency (Tov-21-G) | Potency (Tov112D)

CCc1cc2c(=O)c(-c3nc4ccccc4s3)coc2c(CN2CCCCC2)c1O
inactive: Potency (CAOV3) | Potency (CASKI) | Potency (Es-2) | Potency (HeLa) | Potency (Hek293T) | Potency (JEG-3) | Potency (OV90) | Potency (PA-1) | Potency (SKOV3) | Potency (Tov-21-G) | Potency (Tov112D)

CCCn1cnc2c(NCc3ccccc3)nc(N[C@H](CC)CO)nc21
inactive: Potency (CAOV3) | Potency (CASKI) | Potency (Es-2) | Potency (HeLa) | Potency (Hek293T) | Potency (JEG-3) | Potency (OV90) | Potency (PA-1) | Potency (SKOV3) | Potency (Tov-21-G) | Potency (Tov112D)

O=C(NCc1ccc(OC(F)(F)F)cc1)C1c2ccccc2C(=O)N1C1CCOCC1 (centres undefined)
inactive: Potency (CAOV3) | Potency (CASKI) | Potency (Es-2) | Potency (HeLa) | Potency (Hek293T) | Potency (JEG-3) | Potency (OV90) | Potency (PA-1) | Potency (SKOV3) | Potency (Tov-21-G) | Potency (Tov112D)

OCc1ccccc1O[C@@H]1O[C@H](CO)[C@@H](O)[C@H](O)[C@H]1O
inactive: Potency (CAOV3) | Potency (CASKI) | Potency (Es-2) | Potency (HeLa) | Potency (Hek293T) | Potency (JEG-3) | Potency (OV90) | Potency (PA-1) | Potency (SKOV3) | Potency (Tov-21-G) | Potency (Tov112D)

CC1CCC2C(C)(C)C(O)CCC2(C)C12Cc1c(O)cc3c(c1O2)CN=C3N (centres undefined)
inactive: Potency (CAOV3) | Potency (CASKI) | Potency (Es-2) | Potency (HeLa) | Potency (Hek293T) | Potency (JEG-3) | Potency (OV90) | Potency (PA-1) | Potency (SKOV3) | Potency (Tov-21-G) | Potency (Tov112D)

COC(=O)C1(Cc2ccc(O)cc2)OC(=O)C(OC)=C1c1ccc(O)cc1 (centres undefined)
inactive: Potency (CAOV3) | Potency (CASKI) | Potency (Es-2) | Potency (HeLa) | Potency (Hek293T) | Potency (JEG-3) | Potency (OV90) | Potency (PA-1) | Potency (SKOV3) | Potency (Tov-21-G) | Potency (Tov112D)

COC(=O)C[C@@H]1C(C(=O)O)=CO[C@@H](O[C@@H]2O[C@H](CO)[C@@H](O)[C@H](O)[C@H]2O)/C1=C\COC(=O)/C=C\c1ccccc1
inactive: Potency (CAOV3) | Potency (CASKI) | Potency (Es-2) | Potency (HeLa) | Potency (Hek293T) | Potency (JEG-3) | Potency (OV90) | Potency (PA-1) | Potency (SKOV3) | Potency (Tov-21-G) | Potency (Tov112D)

CC1CCC2(NC1)OC1C(=O)C3C4CCC5CC(O[C@@H]6O[C@H](CO)[C@@H](O)[C@H](O)[C@H]6O[C@@H]6O[C@@H](C)[C@H](O)[C@@H](O)[C@H]6O)CCC5(C)C4CCC3(C)C1C2C (some centres undefined)
inactive: Potency (CAOV3) | Potency (CASKI) | Potency (Es-2) | Potency (HeLa) | Potency (Hek293T) | Potency (JEG-3) | Potency (OV90) | Potency (PA-1) | Potency (SKOV3) | Potency (Tov-21-G) | Potency (Tov112D)

CC1(CO)CC[C@]2(C(=O)O[C@@H]3O[C@H](CO)[C@@H](O)[C@H](O)[C@H]3O)CC[C@]3(C)C(=CCC4[C@@]5(C)C[C@H](O)[C@H](O[C@@H]6OC[C@@H](O)[C@H](O)[C@H]6O)[C@@](C)(CO)C5CC[C@]43C)C2C1 (some centres undefined)
inactive: activity change, negative = cytotoxicity (CAOV3) -5.98% [at 11.6 µM] | activity change, negative = cytotoxicity (CASKI) 3.16% [at 11.6 µM] | activity change, negative = cytotoxicity (Es-2) -0.538% [at 11.6 µM] | activity change, negative = cytotoxicity (HeLa) 1.08% [at 11.6 µM] | activity change, negative = cytotoxicity (Hek293T) 6.32% [at 11.6 µM] | activity change, negative = cytotoxicity (JEG-3) 16.2% [at 11.6 µM] | activity change, negative = cytotoxicity (OV90) 9.02% [at 11.6 µM] | activity change, negative = cytotoxicity (PA-1) -3.32% [at 11.6 µM] | activity change, negative = cytotoxicity (SKOV3) 2.79% [at 11.6 µM] | activity change, negative = cytotoxicity (Tov-21-G) 4.01% [at 11.6 µM] | activity change, negative = cytotoxicity (Tov112D) -0.665% [at 11.6 µM]

CC[C@H](C)[C@@H]1NC(=O)[C@H](Cc2ccc(OC)cc2)NC(=O)CCCSC[C@@H](C(=O)N2CCC[C@H]2C(=O)N[C@@H](CC(C)C)C(=O)NCC(N)=O)NC(=O)[C@H](CC(N)=O)NC(=O)[C@H](CCC(N)=O)NC1=O (Y(Me)IQNCPLG-NH2; linker N-5 via X6)
inactive: Potency (CAOV3) | Potency (CASKI) | Potency (Es-2) | Potency (HeLa) | Potency (Hek293T) | Potency (JEG-3) | Potency (OV90) | Potency (PA-1) | Potency (SKOV3) | Potency (Tov-21-G) | Potency (Tov112D)

C=C(C)C(C)C1OC23CC4(CO2)C(CCC2C5(C)CCC(OC6OCC(O)C(OC7OC(CO)C(O)C(OC8OCC(O)C(O)C8O)C7O)C6OC6OC(CO)C(O)C6O)C(C)(C)C5CCC24C)C3C(C)(O)C1OC(C)=O (centres undefined)
inactive: activity change, negative = cytotoxicity (CAOV3) 4.55% [at 11.6 µM] | activity change, negative = cytotoxicity (CASKI) 5.79% [at 11.6 µM] | activity change, negative = cytotoxicity (Es-2) 0.0055% [at 11.6 µM] | activity change, negative = cytotoxicity (HeLa) 1.27% [at 11.6 µM] | activity change, negative = cytotoxicity (Hek293T) 12% [at 11.6 µM] | activity change, negative = cytotoxicity (JEG-3) -1.98% [at 11.6 µM] | activity change, negative = cytotoxicity (OV90) -0.379% [at 11.6 µM] | activity change, negative = cytotoxicity (PA-1) -1.12% [at 11.6 µM] | activity change, negative = cytotoxicity (SKOV3) 3.59% [at 11.6 µM] | activity change, negative = cytotoxicity (Tov-21-G) 1.52% [at 11.6 µM] | activity change, negative = cytotoxicity (Tov112D) 5.61% [at 11.6 µM]

NCc1c[nH]c(=S)n1C1CCc2c(F)cc(F)cc2C1 (centres undefined)
inactive: Potency (CAOV3) | Potency (CASKI) | Potency (Es-2) | Potency (HeLa) | Potency (Hek293T) | Potency (JEG-3) | Potency (OV90) | Potency (PA-1) | Potency (SKOV3) | Potency (Tov-21-G) | Potency (Tov112D)

CC(=O)C1CCC2(C)C3=C(CCC12C)C1(C)CCC(=O)C(C)(C)C1CC3 (centres undefined)
inactive: Potency (CAOV3) | Potency (CASKI) | Potency (Es-2) | Potency (HeLa) | Potency (Hek293T) | Potency (JEG-3) | Potency (OV90) | Potency (PA-1) | Potency (SKOV3) | Potency (Tov-21-G) | Potency (Tov112D)
